From PubChem BioAssay (NCATS)
“And” between values parts separate entries of the source, which are not always exact repeats. Equal values may be shown once. The source made the active and inactive calls. The call rests on the fitted dose curve.

Experiment: qHTS drug screen for cell cycle checkpoint inhibitors in PARPi-resistant BRCA-mutant ovarian cancer cell lines. (AID 1963452)
Conditions: PEO1/OlaR viability, CellTiter-Glo luminescence, 96 h; for Z-AUC: stronger effect = lower value
Outline: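 PEO1, PEO4 and PEO1/OlaR ovarian cancer cells, 600 per well, exposed 96 h at 37C to a dilution series. Viability read by CellTiter-Glo luminescence, normalized to DMSO and empty wells; activity summarized as Z-AUC.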

[1] = measured here: PEO1 parental Z-AUC
Potency means the concentration at half of the fitted maximal effect.

Which Z-AUC does the source give for `CNC(=O)c1cc(Oc2ccc3nc(N[C@@H]4CCCC[C@H]4O)sc3c2)ccn1` here?
The Z-AUC was -0.222 (inactive).

What about the Z-AUC [1] of the same compound?
The Z-AUC was -0.612.

What about the Z-AUC (measured here: PEO4 Z-AUC) of the same compound?
The Z-AUC was -0.476.

With `COc1cc(OC)c(/C=C/S(=O)(=O)Cc2ccc(OC)c(NCC(=O)O)c2)c(OC)c1` as the compound, how does the Potency read?
The Potency was 0.0195 µM (active).

What about the Z-AUC [1] of the same compound?
Its Z-AUC is -2.09.

And the Z-AUC (measured here: PEO4 Z-AUC)?
The Z-AUC was -1.96.

For `CCCCNc1ncc2c(-c3ccc(CN4CCN(C)CC4)cc3)cn(C3CCC(O)CC3)c2n1` (stereo not drawn), which Z-AUC is on record?
The Z-AUC was -1.53 (inactive) and -0.825 (inactive).

And the Z-AUC [1]?
The Z-AUC was -1.06 and -0.682.

What about the Z-AUC (measured here: PEO4 Z-AUC) of the same compound?
The Z-AUC was -1.13 and -0.785.

What does the source list for `C[C@H]1[C@H](O)O[C@@H]2O[C@@]3(C)CC[C@H]4[C@H](C)CC[C@@H]1[C@@]24OO3`?
Z-AUC: 1.05 (inactive); Z-AUC [1]: 0.808; Z-AUC (measured here: PEO4 Z-AUC): 1.02

Which Z-AUC does the source give for `Cc1cnc(Nc2ccc(F)cc2Cl)nc1-c1c[nH]c(C(=O)NC(CO)c2cccc(Cl)c2)c1` (stereo not drawn) here?
The Z-AUC was -0.685 (inactive).

And the Z-AUC [1]?
Its Z-AUC is -0.607.

What about the Z-AUC (measured here: PEO4 Z-AUC) of the same compound?
Its Z-AUC is -0.952.

For `CCN1CCN(Cc2ccc(Nc3ncc(F)c(-c4cc(F)c5nc(C)n(C(C)C)c5c4)n3)nc2)CC1`, which Z-AUC is on record?
The Z-AUC was 0.0865 (inactive).

What about the Z-AUC [1] of the same compound?
Its Z-AUC is 0.712.

What about the Z-AUC (measured here: PEO4 Z-AUC) of the same compound?
Its Z-AUC is 0.621.

Which Z-AUC does the source give for `CNC(=O)c1cccc(-c2ccc3c(N4CCOC[C@@H]4C)nc(N4CCOC[C@@H]4C)nc3n2)c1` here?
The Z-AUC was -1.02 (inactive).

And the Z-AUC [1]?
Its Z-AUC is -0.895.

And the Z-AUC (measured here: PEO4 Z-AUC)?
The Z-AUC was -0.994.

With `CC[C@H](NC(=O)[C@H](CS(=O)(=O)CC1CC1)N[C@@H](c1ccc(F)cc1)C(F)(F)F)C(=O)C(=O)NC1CC1` as the compound, how does the Z-AUC read?
Its Z-AUC is 0.263 (inactive).

What about the Z-AUC [1] of the same compound?
The Z-AUC was 1.63.

What about the Z-AUC (measured here: PEO4 Z-AUC) of the same compound?
The Z-AUC was 1.51.

For `c1cc(Nc2cc(C3CC3)[nH]n2)nc(Nc2ccc3nc[nH]c3c2)n1`, which Z-AUC is on record?
The Z-AUC was -1.72 (inactive).

And the Z-AUC [1]?
The Z-AUC was -2.08.

What about the Z-AUC (measured here: PEO4 Z-AUC) of the same compound?
Its Z-AUC is -2.23.

With `CN1CCN(C2CCC(n3cc(-c4ccc(Oc5ccccc5)cc4)c4c(N)ncnc43)CC2)CC1` (stereo not drawn) as the compound, how does the Z-AUC read?
The Z-AUC was -1.03 (inactive).

And the Z-AUC [1]?
The Z-AUC was -1.14.

And the Z-AUC (measured here: PEO4 Z-AUC)?
The Z-AUC was -0.439.

For `CO[C@@H](C)Cn1c(=O)n(C)c2cnc3ccc(-c4cncc(C(C)(C)O)c4)cc3c21`, which Potency is on record?
Its Potency is 2.19 µM (active).

And the Z-AUC [1]?
The Z-AUC was -2.24.

And the Z-AUC (measured here: PEO4 Z-AUC)?
Its Z-AUC is -2.14.

Which Z-AUC does the source give for `C=C1C(=O)O[C@H]2[C@H]1CC/C(C)=C/CC[C@@]1(C)O[C@@H]21` here?
Its Z-AUC is 1.08 (inactive).

And the Z-AUC [1]?
Its Z-AUC is 0.881.

What about the Z-AUC (measured here: PEO4 Z-AUC) of the same compound?
The Z-AUC was 0.819.

With `Cc1c(NC(=O)c2cc(C(N)=O)nc3cc(F)ccc23)c(C(F)(F)F)nn1Cc1ccc(C#N)cc1` as the compound, how does the Z-AUC read?
The Z-AUC was -2.01 (inactive).

What about the Z-AUC [1] of the same compound?
The Z-AUC was -1.49.

What about the Z-AUC (measured here: PEO4 Z-AUC) of the same compound?
The Z-AUC was -1.92.

With `CNCc1ccc(-c2cc(-c3nc(-c4ccc(S(=O)(=O)C(C)C)cc4)cnc3N)on2)cc1` as the compound, how does the Z-AUC read?
The Z-AUC was 0.146 (inactive).

What about the Z-AUC [1] of the same compound?
Its Z-AUC is 0.477.

And the Z-AUC (measured here: PEO4 Z-AUC)?
Its Z-AUC is 0.605.

Which Z-AUC does the source give for `CCOc1cc(C(=O)N2CCC(N3CCN(C)CC3)CC2)ccc1Nc1ncc2c(n1)N(C1CCCC1)c1ccccc1C(=O)N2C` here?
The Z-AUC was -1.32 (inactive).

What about the Z-AUC [1] of the same compound?
Its Z-AUC is 0.31.

And the Z-AUC (measured here: PEO4 Z-AUC)?
Its Z-AUC is -0.487.

Which Z-AUC does the source give for `CCN1CCN(Cc2ccc(NC(=O)c3ccc(C)c(/C=C/c4cnc5[nH]ccc5c4OC)c3)cc2C(F)(F)F)CC1` here?
The Z-AUC was -1.16 (inactive).

And the Z-AUC [1]?
The Z-AUC was -1.48.

And the Z-AUC (measured here: PEO4 Z-AUC)?
Its Z-AUC is -1.42.

With `Clc1cc2c(NC3CCCC3)nnc(-c3ccncc3)c2cc1Cl` as the compound, how does the Z-AUC read?
Its Z-AUC is -0.0819 (inactive).

And the Z-AUC [1]?
Its Z-AUC is 0.551.

And the Z-AUC (measured here: PEO4 Z-AUC)?
The Z-AUC was 0.556.

What does the source list for `COc1cc2ncnc(Nc3cccc(Cl)c3F)c2cc1OC(=O)N1CCN(C)C[C@H]1C`?
Z-AUC: -0.739 (inactive); Z-AUC [1]: -1.08; Z-AUC (measured here: PEO4 Z-AUC): -1.14

For `NC(=O)[C@H]1CCS[C@@H]2C[C@]3(CCCN3C(=O)Cc3ccc(NC(=O)COc4ccc(Cl)cc4Cl)cc3)C(=O)N12`, which Z-AUC is on record?
Its Z-AUC is -0.482 (inactive).

And the Z-AUC [1]?
The Z-AUC was 0.014.

What about the Z-AUC (measured here: PEO4 Z-AUC) of the same compound?
Its Z-AUC is 0.0247.

What does the source list for `CN(C)C1CCN(C(=O)c2ccc(NC(=O)Nc3ccc(-c4nc(N5CCOCC5)nc(N5CCOCC5)n4)cc3)cc2)CC1`?
Potency: 309 nM (active) and 692 nM (active); Z-AUC [1]: -2.41 and -1.47; Z-AUC (measured here: PEO4 Z-AUC): -1.87 and -2.03

What does the source list for `Cc1cccc(Oc2cnc(=O)[nH]c2)c1`?
Z-AUC: -0.692 (inactive); Z-AUC [1]: -0.81; Z-AUC (measured here: PEO4 Z-AUC): -0.687

With `Cc1ccc([N+](=O)[O-])cc1S(=O)(=O)N(C)/N=C/c1cnc2ccc(Br)cn12` as the compound, how does the Z-AUC read?
Its Z-AUC is -2.4 (inactive).

And the Z-AUC [1]?
Its Z-AUC is -2.53.

What about the Z-AUC (measured here: PEO4 Z-AUC) of the same compound?
The Z-AUC was -2.56.

Which results are given for `CC[C@]12C=CCN3CC[C@@]4(c5cc([C@@]6(C(=O)OC)C[C@H]7C[C@@H](C(C)(F)F)CN(Cc8c6[nH]c6ccccc86)C7)c(OC)cc5N(C)[C@H]4[C@@](O)(C(=O)OC)[C@@H]1OC(C)=O)[C@@H]32`?
Z-AUC: -2.08 (inactive) and -1.5 (inactive); Z-AUC [1]: -0.895 and -0.96; Z-AUC (measured here: PEO4 Z-AUC): -1.63 and -1.07

With `FC(F)(F)c1ccc(Nc2nc(-c3c(C(F)(F)F)nc4ccccn34)cs2)cc1` as the compound, how does the Z-AUC read?
The Z-AUC was -2.12 (inactive).

What about the Z-AUC [1] of the same compound?
The Z-AUC was -1.08.

What about the Z-AUC (measured here: PEO4 Z-AUC) of the same compound?
Its Z-AUC is -1.77.

Which Potency does the source give for `COc1cccc(Nc2ncnn3ccc(CN4CC[C@@H](N)[C@H](O)C4)c23)c1` here?
Its Potency is 2.19 µM (active).

What about the Z-AUC [1] of the same compound?
Its Z-AUC is -1.46.

What about the Z-AUC (measured here: PEO4 Z-AUC) of the same compound?
The Z-AUC was -1.16.

What does the source list for `CC#CC(=O)N1CCC[C@H]1c1nc(-c2ccc(C(=O)Nc3ccccn3)cc2)c2c(N)nccn12`?
Z-AUC: -0.264 (inactive); Z-AUC [1]: 0.632; Z-AUC (measured here: PEO4 Z-AUC): 0.342
